# Test results as given in PubChem BioAssay (NCATS).
# Results filed as inconclusive are left out. Entries that show only a call come without a potency. Unmarked numbers belong to inactive results. Active and inactive are the calls of the source. The call rests on the fitted dose curve; in most records, active means well fitted inhibition curve with a large enough effect; inconclusive means small, poorly fitted or top-dose-only effect; inactive means flat fitted curve, though single readings scatter.
# Columns and labels:
# [1] = test system: KB-3-1; assay: Cytotoxic Profiling of Annotated Libraries Using Quantitative High-Throughput Screening (AID 1296008); conditions: Five cell lines viability, CellTiter-Glo ATP luminescence, 48-72 h; max response: active compounds read low; further: potency means the concentration at half of the fitted maximal effect
# Method in brief: (§1)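 Compounds were pin-transferred onto cells and incubated 48 or 72 hr at 37 degree Celsius, 95% humidity. CellTiter-Glo was added, plates sat 10 min at room temperature, then ATP-coupled luminescence was imaged as the viability read-out.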
# [2] = test system: NIH3T3; assay: as above; conditions: Five cell lines viability, CellTiter-Glo ATP luminescence, 48-72 h; max response: active compounds read low
# Method in brief: as §1
# [3] = test system: HACAT; assay: qHTS assay to identify novel small-molecules to repurpose for Merkel cell carcinoma treatment (AID 1296009); conditions: MCC and control cell lines, CellTiter-Glo viability, 72 h; at 44.8 µM (top of the series) unless noted
# Method in brief: (§2)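 Luminescence from CellTiter-Glo, read 10 min after addition at room temperature, reported viability following a 72 hr, 37 degree celsius treatment with NPC or MIPE compounds in titration; values normalized to plate controls.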
# [4] = test system: NIH3T3; assay: as above; conditions: MCC and control cell lines, CellTiter-Glo viability, 72 h; at 44.8 µM (top of the series) unless noted
# Method in brief: as §2
# [5] = test system: HEK293T; assay: as above; conditions: MCC and control cell lines, CellTiter-Glo viability, 72 h; at 44.8 µM (top of the series) unless noted
# Method in brief: as §2
# [6] = test system: CRL-7250; assay: as above; conditions: MCC and control cell lines, CellTiter-Glo viability, 72 h; at 44.8 µM (top of the series) unless noted
# Method in brief: as §2
# Further: nearly all actives have a fitted effect of over 60% in size.
structure (smiles),measurement,setting,value
C[C@@](O)(COc1ccc(C#N)cc1)C(=O)Nc1ccc(C#N)c(C(F)(F)F)c1,max response,[1],2.83%
same,outcome,[2],inactive
same,outcome,[3],inactive
same,outcome,[4],inactive
CCCCCOc1cc2c(cc1-c1cc(/C=C/C(=O)O)ccc1O)C(C)(C)CCC2(C)C,outcome,[1],inactive
same,max response,[2],-4.13%
same,outcome,[3],inactive
same,outcome,[5],inactive
CN1C(=O)N(c2ccc(C#N)c(C(F)(F)F)c2)C(=O)[C@]1(CO)c1ccccc1,outcome,[1],inactive
same,outcome,[2],inactive
same,outcome,[6],inactive
same,outcome,[4],inactive
COC(=O)C12C(=O)C(C)(O)C(=O)C1(C)C(C)=CC1C34CCC(OC3=O)C(C)(CO)C4CCC12C (configuration not stated),outcome,[1],inactive
same,outcome,[2],inactive
same,outcome,[6],inactive [at 17.4 µM]
same,outcome,[4],inactive [at 17.4 µM]
C[C@@H]1C(=O)O[C@H]2[C@H](O)[C@@]34[C@@H]5OC(=O)[C@@]3(O[C@@H]3OC(=O)[C@@H](O)[C@@]34[C@H](C(C)(C)C)[C@H]5O)[C@@]12O,outcome,[1],inactive
same,outcome,[2],inactive
same,outcome,[3],inactive [at 17.4 µM]
same,outcome,[4],inactive [at 17.4 µM]
CC12CCC3C(CCC4(O)CC(O)CCC34C=O)C1(O)CCC2C1=CC(=O)OC1 (configuration not stated),Potency,[1],1160 nM (active)
same,outcome,[2],inactive
same,outcome,[4],inactive
COC1CC(OC2CCC3(C)C(CCC4C3CCC3(C)C(C5=CC(=O)OC5)C(OC(C)=O)CC43O)C2)OC(C)C1OC1OC(CO)C(O)C(O)C1O (configuration not stated),Potency,[1],1090 nM (active)
same,outcome,[2],inactive
same,outcome,[4],inactive [at 17.4 µM]
C[C@]12CC[C@H]3[C@@H]([C@H](O)CC4=CC(=O)CC[C@@]43C)[C@@H]1CC[C@@H]2O,outcome,[2],inactive
same,outcome,[6],inactive
same,outcome,[4],inactive
CCc1[nH]c2ccc(OC)cc2c1CCN(C)C,max response,[1],-6.67%
same,outcome,[2],inactive
same,outcome,[4],inactive
